{"source": "paper PMC12136788", "binders": {"B1": {"name": "32462045_32462714_1507_3pUTR_ENSMUSG00000027668_ENSMUST00000091257|mouse|control|control (ssRNA)", "RNA": "GGGAGUUCUACAGUCCGACGAUCACUCUUAUACACUUUCAGUACACUGGGGGUAGGAUGAAACUCAGAACAAAACUCAUCAACCAAAACAGAUAGUCGACAAAUUUCAUCUGUCAUUGCACAAGAAACCUUGUUUGCCACCUCCAACAGAGGAUUGAGCAUCA"}, "B2": {"name": "7395510_7396407_2237_ncRNA_ENSMUSG00000031153_ENSMUST00000132456|mouse|control|control (ssRNA)", "RNA": "GGGAGUUCUACAGUCCGACGAUCAUGUUCUGCAGCUUCUUGUUCAUUUCUCGAAGGUUCUCAUCGCCUGGCUUCACUAGGUCUCUCAGGACACUGCCCAGCCCACUUCGGUCUGUGUGGCCUGCUGCCACAGACACAUCAAUCCAACAGAGGAUUGAGCAUCA"}, "B3": {"name": "chr9:14812383:14812384:-_ENSMUSG00000031934_ENSMUST00000164273|mus_mus|mus_mus_mus_hu_True|28_28 (ssRNA)", "RNA": "GGGAGUUCUACAGUCCGACGAUCAUAGCCCAGGUAGAUACACGCUAACAGUAUAAUGAUGAGUGUCAGCAGGCGGCAGCUAAUGUACUUGAUGAUUAAAUUAUUAGAGUUCUUUUUUGUCUUCAAGUACUGCUCCACAAUUGGCAACAGAGGAUUGAGCAUCA"}, "B4": {"name": "chr11:54532911:54532912:-_ENSMUSG00000052298_ENSMUST00000064104|mus_hu|FALSE|FALSE (ssRNA)", "RNA": "GGGAGUUCUACAGUCCGACGAUCGGGUCGGCAGUGAAAAGAAAAAUGUUUAAAAUAGAAAAAAAAAACUGCAAAAUGGUGUUAGCAUUCACAAAAAAGAUCAUGCGAAGAUCAGAUCCAUACUGAUUAAACAUUGAAAAUUCACAACAGAGGAUUGAGCAUCA"}, "B5": {"name": "chr13:51246309:51246310:+_ENSMUSG00000021395_ENSMUST00000095797|mus_hu|FALSE|FALSE (ssRNA)", "RNA": "GGGAGUUCUACAGUCCGACGAUCCCCACAGUGAAGCACGAGGGACAGAGCGACUGCAGCUGUGGACAGAAAACUGAGGUACUGUGUUUACAUGGUGAGUGGUCGUUACCAUCCAACAGCACAAGGCACAAAAAAUGGGCAUCACAACAGAGGAUUGAGCAUCA"}, "B6": {"name": "chr5:144471560:144471561:-_ENSMUSG00000051306_ENSMUST00000053287|mus_hu|FALSE|FALSE (ssRNA)", "RNA": "GGGAGUUCUACAGUCCGACGAUCGAGACUCCAGUAUCAGUGAAGACAAGAGACGCUGUAUCAAAAAGUGUUGUGUAAUAGAAACAUACUGUCGGCUUUACAAAUCAUGUCUGGGUUAUACAUUCAUAAUGUAAAUACUCAUCACAACAGAGGAUUGAGCAUCA"}, "B7": {"name": "chr7:140404665:140404666:+_ENSG00000090266_ENST00000247866|hu_hu|hu_hu_hu_mus_False|18_38 (ssRNA)", "RNA": "GGGAGUUCUACAGUCCGACGAUCUGCUCCUACUCGUCCAGAGAGUUUACAGUGUCAGUCCUCGUCAUCAGGAGGGAUUCCCAGUUCUUCAUCUGUCCACUGGGAAGGAUCUGGAUACGGAAAGUGACCCAGCACAGCAUCCGACAACAGAGGAUUGAGCAUCA"}, "B8": {"name": "chr6:89793807:89793808:+_ENSG00000146278_ENST00000336032|hu_mus|FALSE|FALSE (ssRNA)", "RNA": "GGGAGUUCUACAGUCCGACGAUCACUUCCCAUCCAGUGACUCGGAGGCUUUGGGAGGACACUAGGGGAAGGUGGGUCACUGAACUUUGCUCCGGCGUAAUUUUCCUUUUGGCUCACUUCUGUUAGAAAUGCUGAUUUCUUCAACAACAGAGGAUUGAGCAUCA"}, "B9": {"name": "chr9:104153060:104153061:-_ENSG00000136897_ENST00000374865|hu_mus|FALSE|FALSE (ssRNA)", "RNA": "GGGAGUUCUACAGUCCGACGAUCAUGAGAUUCCAAGCGACUCUGGAGAUCACUGGGCGGUGUGUAUGCUCGGCUUCGUAAGGGUGGACACACCAAAACAGGUUCUUUUUUCACUUCUUCCACUGUCUCUGCCACAACUGGCUCCAACAGAGGAUUGAGCAUCA"}, "B10": {"name": "chr19:37005844:37005845:-_ENSG00000254004_ENST00000523638|hu_mus|FALSE|FALSE (ssRNA)", "RNA": "GGGAGUUCUACAGUCCGACGAUCGGGAGUUUUCUUAGAUUCACUGGGUCUCUCUUCGGUAUGUUGUUUCUGAUGAGAAAGGAAGUUUCCUCUCUGGCUGAAGGCCUUCCCACAUUCCCCACACUUGUAGGACUCCCUCCUUGGCAACAGAGGAUUGAGCAUCA"}, "B11": {"name": "118238769_118243032_844_CDS_ENSMUSG00000005102_ENSMUST00000005233|mouse|control|control (ssRNA)", "RNA": "GGGAGUUCUACAGUCCGACGAUCAGAGAAAUGGAGGAUGUCACACGAGCCAGGAGAGGGUUCACCACUACACACAGAAUACUGACGUUCUCGCCUGGACCUUCCUGAGGAGUAUGUCCGGGCUUUACCAUUUCCUACAAAGUCCAACAGAGGAUUGAGCAUCA"}, "B12": {"name": "chr12:72179577:72179578:+_ENSG00000080371_ENST00000261263|hu_mus|motif|central (ssRNA)", "RNA": "GGGAGUUCUACAGUCCGACGAUCGUUUAGCACUUAAGGUCUCUGCAGUGUUAUAAACGUAAUUGAAAAUACUGUUAAUUCGGUAACUCCAUUGGUAAAAUGAUGUGACUUGGAAUAUGGCAGUCUUCAUGUUGAGGGCAAUGACAACAGAGGAUUGAGCAUCA"}, "B13": {"name": "chr16:11966626:11966627:-_ENSG00000103342_ENST00000563468|hu_hu|FALSE|FALSE (ssRNA)", "RNA": "GGGAGUUCUACAGUCCGACGAUCUUGUAACAUGUGCACACACACUCGCACACUCAGAAUGAUCUGCCUGGGGGAAAAAUACUAAAUAUGCCUAAGGGGAAAAUGAAAAAUAAAAAAAUUCCUGUAGGUUUUCAUUAUUGUAGGCAACAGAGGAUUGAGCAUCA"}, "B14": {"name": "chr1:150192712:150192713:-_ENSG00000143401_ENST00000314136|hu_hu|FALSE|FALSE (ssRNA)", "RNA": "GGGAGUUCUACAGUCCGACGAUCGCACCAUACUACACCUGUGUAAAAGUGAUCAUGUUUUAAUUAUGGGCUAAAAAUGACUAAUACAGUAAGCUUGAAUUUAAAAAAUUAAGUCUAAAUAAAUUGCUAGGGAAUUCCACAAUGCAACAGAGGAUUGAGCAUCA"}, "B15": {"name": "chr1:150192712:150192713:-_ENSG00000143401_ENST00000314136|hu_hu|motif|central (ssRNA)", "RNA": "B14 RNA with U81G, A82G"}}, "note": "Changes are numbered by the printed parent chain. Over roughly 24,000 sequences, “enrichment r” has its median near 0.99; the highest 2% begin near 3.7. This is one part of a sample in which the highest values are shown more often than they occur.", "data": [{"molecular_target": "T1, UNK ZnF1-3 (human, UniProt Q9C0B0 31-174)", "T1 sequence": "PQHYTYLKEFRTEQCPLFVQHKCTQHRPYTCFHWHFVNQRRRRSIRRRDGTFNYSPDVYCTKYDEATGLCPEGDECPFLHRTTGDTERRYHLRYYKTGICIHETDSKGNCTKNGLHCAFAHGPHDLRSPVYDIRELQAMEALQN", "assay": "nsRBNS (natural sequence RNA bind-n-seq); RBNS binding buffer (assumed for nsRBNS): 25 mM Tris pH 7.5, 150 mM KCl, 3 mM MgCl2, 0.01% Triton X-100, 500 ug/ml BSA, 20 U/ml SUPERase-In, 4 C; UNK is unkempt and MSI1 is Musashi-1; names of the RNAs are library labels; protein concentration not given here; high values mean tight binding", "units": {"binding signal": "enrichment R"}, "values": [{"binder": "B1", "binding signal": 1.52}, {"binder": "B2", "binding signal": 0.526}, {"binder": "B3", "binding signal": 1.74}, {"binder": "B4", "binding signal": 4.5}, {"binder": "B5", "binding signal": 1.39}, {"binder": "B6", "binding signal": 1.01}, {"binder": "B7", "binding signal": 1.45}, {"binder": "B8", "binding signal": 0.744}, {"binder": "B9", "binding signal": 0.821}, {"binder": "B10", "binding signal": 0.845}, {"binder": "B11", "binding signal": 1.63}, {"binder": "B12", "binding signal": 0.946}, {"binder": "B13", "binding signal": 3.28}, {"binder": "B14", "binding signal": 5.25}, {"binder": "B15", "binding signal": 5.11}]}]}
